From ChEMBL document CHEMBL4513141, “CO-ADD screening of NIH (USA) - Clinical Collection” (2021)
Entries with a potency or affinity are not part of this list.

Tests used:
Klebsiella pneumoniae = conditions: Concentration 20 uM; ASSAY_TEST Inhibition of Bacterial Growth; detection method Absorption (OD600); MEDIA CAMHB; plate type 384well; NBS; CORNING #3640; time 18 hr
Candida albicans = conditions: 20 µM
Cryptococcus neoformans = conditions: Concentration 20 uM; ASSAY_TEST Inhibition of Fungal Growth; detection method Resazurin; Absorption (OD600-OD570); plate type 384well; NBS; CORNING #3640

| Structure (SMILES) | Inhibition (Klebsiella pneumoniae) [%] | Inhibition (Candida albicans) [%] | Inhibition (Cryptococcus neoformans) [%] |
| --- | --- | --- | --- |
| CC(CCc1ccccc1)NCC(O)c1ccc(O)c(C(N)=O)c1.Cl (stereo not given) [LABETALOL HYDROCHLORIDE] | 19.39 | 4.68 | -9.04 |
| COc1ccccc1OCC(O)COC(N)=O (stereo not given) [METHOCARBAMOL] | 10.57 | 3.99 | -8.85 |
| CN1CCc2cc(Cl)c(O)cc2[C@@H](c2ccccc2)C1.Cl | 8.81 | 1.81 | -7.18 |
| CC(C)OC(=O)CCC/C=C\C[C@@H]1[C@@H](CC[C@@H](O)CCc2ccccc2)[C@H](O)C[C@@H]1O [LATANOPROST] | 18.51 | 0.35 | -2.04 |
| Cc1ccc(Cl)c(Nc2ccccc2C(=O)[O-])c1Cl.O.[Na+] [MECLOFENAMATE SODIUM] | 12.39 | 8.09 | 1.36 |
| Cl.OC(CCN1CCCC1)(c1ccccc1)C1CCCCC1 (stereo not given) [PROCYCLIDINE HYDROCHLORIDE] | 8.43 | 4.68 | -10.03 |
| CCCCc1nc(Cl)c(CO)n1Cc1ccc(-c2ccccc2-c2nnn[n-]2)cc1.[K+] [LOSARTAN POTASSIUM] | 7.23 | 5 | -3.04 |
| CCc1cc(C(N)=S)ccn1 [ETHIONAMIDE] | 13.14 | 1.99 | -7.71 |
| CC(=O)NS(=O)(=O)c1ccc(N)cc1 [SULFACETAMIDE] | 11.67 | 1.53 | 0.24 |
| O=C(O)CCc1nc(-c2ccccc2)c(-c2ccccc2)o1 [OXAPROZIN] | 16.28 | 18.9 | -4.51 |
